Inconclusive results are not listed. Values without a mark were called inactive. Calls follow the shape of the dose curve; as a rule, active = well fitted inhibition curve with a large enough effect; inconclusive = small, poorly fitted or top-dose-only effect; inactive = no such curve, though single readings can be large or run the other way.
Test system: Zika virus NS2B-NS3 protease (unlinked complex)
Experiment: Primary screen GU Rhodamine qHTS for Zika virus inhibitors: Unlinked NS2B-NS3 protease assay (AID 1347159); also: nearly all actives have a fitted effect of over 60% in size
Conditions: Recombinant ZIKV NS2B-NS3 protease, Rhodamine110 substrate fluorescence; series mostly up to 107 µM; activity change, negative = inhibition: at the top concentration
In short: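 Buffer 10 mM Tris-HCl pH 8.0, 0.01% Tween 20. Unlinked protease 25 nM; compound preincubation 15 min, RT, protected from light. Substrate Rhod110, 1.5 microM; ~15% conversion in 15 min.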
% is scaled to controls: 0 for no effect and ±100 for the full control effect.

SMILES	activity change, negative = inhibition
CN(C)c1ccc2c(c1)OC(N)=C(C#N)C2c1cccc(C(F)(F)F)c1 (stereo not given)	0%
Cc1ccc(C(=O)Nc2noc3ccccc23)cc1	-7.39%
COc1cc(/C=C/C(=O)OC[C@H]2O[C@@](CO)(O[C@H]3O[C@H](CO)[C@@H](O)[C@H](O)[C@H]3O)[C@@H](OC(=O)/C=C/c3ccc(O)c(OC)c3)[C@@H]2O)ccc1O	-20.9% [at 32.5 µM]
CCCC(=O)NCCc1csc(-c2ccc(Cl)cc2)n1	0%
C=C1CC2C(C)(CCC(=O)O)C(C(C)(C)O)CCC2(C)C2C(=O)OC(C)(C(=O)OC)C(=O)C12C (stereo not given)	4% [at 57.1 µM]

From PubChem BioAssay (NCATS)
